The whole screen tested about 300,000 compounds, of which about 37,000 (12%) were called active. Rule as the data show it: active = max response mostly above about 13% (no sharp cut-off); inactive = mostly below about 14%. Only a selection was taken, and actives are over-represented in it overall.

A short description of this assay: Cycloheximide Counterscreen for Small Molecule Inhibitors of Shiga Toxin. Also: read at 38.3 µM for the half of the compounds with a filed dose; 0% is about no effect. To be noted: cell reporter, cycloheximide protein synthesis inhibition counterscreen; active compounds read high.
Regarding `COCC1CCCN(Cc2nc(-c3ccc4c(c3)OCO4)no2)C1` (centres undefined), the max response was 42.1% (active). `COc1ccc(-c2csc(Cc3nc(O)cs3)n2)cc1`: the max response was 37.4% (active). In the case of `Cc1cccc(-n2c(SCC(=O)Nc3cccc(S(=O)(=O)NC4=NCCCCC4)c3)nc3ccccc3c2=O)c1C`, the max response was -4.44% (inactive). Consider `COc1cccc(C(=O)N2CCC(n3nccc3NC(=O)C3CCOC3)CC2)c1` (centres undefined), for which the max response is 2.44% (inactive). On to `CC1CCN(C(=O)c2cc3nc(C4CC4)cc(C(F)(F)F)n3n2)CC1`, for which the max response is 1.99% (inactive).

For `CC(C)(C)n1ncc2c(=O)n(Cc3ccc(Cl)cc3)cnc21`, the max response was 11.3% (inactive). For the compound `Cc1ccc(OC(=O)c2cc3ccccc3o2)cc1`, the max response was 13.6% (inactive). With `Cc1ccc(C(=O)N/C(=C/c2ccco2)C(=O)NCCc2c[nH]c3ccccc23)cc1C`, the max response was 15.8% (active). As for `C/C(=N\NC(=O)c1nc(C)cc(C)n1)c1ccccc1`, the max response was 31.4% (active). `CCC(C)N1C(=O)S/C(=C/c2ccc(Sc3nc4ccccc4[nH]3)o2)C1=O` (centres undefined): the max response is 8.57% (inactive). Take `Cc1cc(=O)oc2c(C)c(OCC(=O)NCCN3CCOCC3)ccc12`: the max response is 7.13% (inactive). Regarding `CC(=O)Oc1ccc(NC(=O)CCC2CCCCC2)c(C(=O)O)c1`, the max response is -3.07% (inactive). The same measure for `Cc1nc(SCc2ccc(F)cc2)c([N+](=O)[O-])[nH]1`: 12.6% (active). With `COc1ccc(Nc2nnc(C)c3ccccc23)cc1`, the max response was 29.8% (active). Consider `COc1ccccc1C(=O)Nn1c(-c2cccs2)nc2ccccc2c1=O`, for which the max response is 2.63% (inactive). Consider `CCOc1ccc2[nH]c(=O)c(CN(CCCO)S(=O)(=O)c3ccc(F)cc3)cc2c1`, for which the max response is -6.67% (inactive).

Turning to `Cc1onc(-c2ccccc2)c1C(=O)Nc1ccccc1C#N`, the max response is 3.86% (inactive). For `CC(C)C(=O)Nc1cccc(C(=O)Nc2ccc3c(c2)OCO3)c1`, the max response is 58.7% (active). For `O=c1/c(=C/c2ccc(CNS(=O)(=O)c3ccccc3)o2)sc2n1CCN=2`, the max response is -4.34% (inactive). For `COc1cccc(-c2coc3cc4oc(=O)c(CC(=O)O)c(C)c4cc23)c1`, the max response is 7.42% (inactive). In the case of `Cc1nc2ccccc2c(=O)n1NC(=O)c1ccc(Cl)c([N+](=O)[O-])c1`, the max response was -5.07% (inactive). Consider `CCOc1ccc(C(CCc2ccccc2)NC(=O)c2ccc(OC)c(OC)c2)cc1OCC` (centres undefined), for which the max response was 7.29% (inactive). For the compound `COc1ccccc1NC(=O)C1CCCN(c2cc(C)nc3ncnn23)C1` (centres undefined), the max response is -3.74% (inactive). The same measure for `C/C(CC(=O)Nc1cccc(F)c1)=N\NC(=O)C(=O)NC1CCCCC1`: 12.1% (active); for `COc1ccc(N2CCN(C(=O)CN3C(=O)COc4ccccc43)CC2)cc1`: -4.68% (inactive); for `CC(C)=CCN1CCN(CCCc2ccccc2)CC1CCO` (centres undefined): -0.846% (inactive). Consider `CCCC[C@@H]1CN=C(N)N1CCc1cc(C(F)(F)F)cc(C(F)(F)F)c1`, for which the max response is -4.84% (inactive).

Consider `COc1ccc(NC(=O)CN2C(=O)COc3ccc(S(=O)(=O)N4CCOCC4)cc32)cc1`, for which the max response is -5.3% (inactive). As to `COc1cc(C(=O)OC2CCOC2=O)c([N+](=O)[O-])cc1OC` (centres undefined), the max response is -5.93% (inactive). For `O=C(CCS(=O)(=O)c1cccc2nsnc12)N1CCN(c2ccccc2F)CC1`, the max response is 6.58% (inactive).

Turning to `Cc1ccc(S(=O)(=O)N2CCN(C(=O)CSc3cc(C)ccc3C)CC2)c(C)c1`, the max response is 12.6% (inactive). As for `Cc1ccc(NC(=O)c2ccc(S(=O)(=O)NCC3CCCO3)cc2)cc1C` (centres undefined), the max response is 9.52% (inactive). As to `Cc1nn2c(c1-c1ccccc1)N=C(c1ccco1)CC2c1ccccc1` (centres undefined), the max response is 20.9% (active). The same measure for `Cc1cccc(C)c1NC(=S)N1CCCCCC1`: -7.53% (inactive).

Regarding `CCc1ccc(/C=C2\SC(N3CCOCC3)=NC2=O)cc1`, the max response is 17.2% (inactive).

As to `COc1ccccc1OCCNC(=O)CCNC(=O)c1ccccc1Cl`, the max response was 5.13% (inactive). The same measure for `COc1ccc(C(=O)Nc2nc(-c3ccc(S(=O)(=O)N4CCOCC4)cc3)cs2)cc1`: 0.36% (inactive). In the case of `O=C(O)CC1=C(Nc2ccccc2)C(=O)N(c2ccccc2)C1c1ccc(Cl)cc1` (centres undefined), the max response was 38.1% (active).

With `C/C(=N\NC(=O)Cc1ccc(Br)cc1)c1cccnc1`, the max response is 1.49% (inactive).

Consider `CC(C)(C)c1ccc(SCCc2ccncc2)cc1`, for which the max response is 12.3% (active). On to `Cc1cc(/C=C2/SC(=O)N(CC(=O)OC(C)C)C2=O)c(C)n1C`, for which the max response was 44% (active).

For `O=C(NCc1ccccc1Cl)C1CCCO1` (centres undefined), the max response was -1.7% (inactive). Regarding `O=C(Cc1ccc(F)cc1)NC1CCCC1`, the max response was 5.3% (inactive). For the compound `CC1(C)CC(=O)C(C2c3ccccc3S(=O)(=O)c3ccccc32)C(=O)C1`, the max response is 7.14% (inactive). For `CC(=O)NCC(=O)NC1CCCc2c1cnn2-c1ccccc1F` (centres undefined), the max response was 5.35% (inactive). On to `COc1ccc(Cc2nnc(NC(=O)c3cc(OC)c(OC)c(OC)c3)s2)cc1OC`, for which the max response was -3.75% (inactive). Take `COc1ccc(CC(=O)N/N=C/c2cc([N+](=O)[O-])cc(Br)c2O)cc1`: the max response was -2.73% (inactive). In the case of `CC(C)(C)c1ccc(C(CC(=O)O)NS(=O)(=O)Cc2ccccc2)cc1` (centres undefined), the max response was -5.97% (inactive).

Turning to `COCCn1cnc2c1c(=O)n(CC(=O)NN)c(=O)n2Cc1ccccc1`, the max response was -14.6% (inactive).

As to `COC(=O)CCCCCN1C(=O)NC(c2ccc(-c3ccccc3)cc2)C(C(=O)OCc2ccccc2)=C1C` (centres undefined), the max response was -3.62% (inactive). Consider `CCC(C(=O)NC1CCCCC1)N(C(=O)c1snc(C(N)=O)c1N)c1ccc(OC)cc1OC` (centres undefined), for which the max response was -5.48% (inactive).

Turning to `Cc1cc(C)n(-c2cc(Oc3ccccc3)ncn2)n1`, the max response was 21.7% (inactive). Regarding `N#Cc1cccc(Nc2c3c(nc4ccccc24)CCCC3)c1`, the max response was -8.08% (inactive).

In the case of `COc1cc(OC)c(C(=O)Nc2ccccc2-c2ccccc2)cc1OC`, the max response was -1.49% (inactive). In the case of `COc1ccc2[nH]c(=O)c(CN(Cc3cccnc3)S(=O)(=O)c3ccccc3F)cc2c1`, the max response was -2.1% (inactive). For `COc1ccc(C(=O)N2CCCC(C(=O)c3ccccc3OC)C2)cc1OC` (centres undefined), the max response was 9.55% (inactive). The result for `O=C(NC1CCCC1)C(c1ccc(N2CCOCC2)cc1)N(C(=O)c1ccco1)c1ccccc1F` (centres undefined) reads -1.28% (inactive).

For `CC(=O)c1c(C)[nH]c(C(=O)OCC(=O)NCCC(C)C)c1C`, the max response was -1.49% (inactive). Consider `O=[N+]([O-])c1ccc(N/N=C/c2ccccc2)cc1`, for which the max response was 34.7% (active). Take `O=C(NCCCn1ccnc1)/C(=C\c1ccccc1F)NC(=O)c1ccccc1`: the max response is -1.78% (inactive).

For `CC(=O)NC(=S)Nc1ccc(NC(=O)c2cccnc2)cc1`, the max response was 1.22% (inactive). For `O=C(NCc1ccncc1)C1CCCN(S(=O)(=O)c2ccc(Br)cc2)C1` (centres undefined), the max response is 1.08% (inactive). The result for `CCCCOc1ccc(C(=O)NCc2ccncc2)cc1` reads 4.92% (inactive); that for `O=C(Oc1ccc([N+](=O)[O-])cc1)c1ccc2ccccc2n1`, 33.2% (active); that for `NC(=O)CSc1nnc(NC(=O)c2ccc(Br)o2)s1`, 27.9% (inactive). For the compound `COc1cccc(NC(=O)c2ccccc2SC)c1`, the max response is 2.56% (inactive). Turning to `CCn1c(CC(=O)Nc2ccccc2)nnc1SCC(=O)N1CCOCC1`, the max response was -2.97% (inactive).

Consider `Cc1ccc(OCC(=O)Nc2nnc(-c3ccco3)s2)cc1`, for which the max response was -1.91% (inactive). For `Cc1ccc(C2=Nc3c(ccc4ccccc34)C(c3ccncc3)=NN2)cc1`, the max response is 1.6% (inactive). The result for `CCc1nc2cccnc2n1-c1ccc(C(=O)O)cc1` reads -1.63% (inactive). The result for `CN(C)S(=O)(=O)c1ccc(NC(=O)COC(=O)c2n[nH]c3ccccc23)cc1` reads -0.614% (inactive); that for `CSc1nc(-c2ccco2)nn1C(=O)CCc1ccccc1`, -3.44% (inactive). On to `Cc1nn(-c2ccc([N+](=O)[O-])cc2)c(N)c1-c1ccccc1`, for which the max response was 38.2% (active). Consider `Cc1cccc(C(=O)OCC(=O)Nc2ccc(F)cc2)c1`, for which the max response was 10% (active). As for `CCc1ccc(/C=N/NC(=O)c2ccc(OC3CCCC3)cc2)s1`, the max response was 12.2% (inactive). Take `O=S(=O)(Nc1ccc(Oc2ncccn2)c(Cl)c1)c1ccc(F)cc1`: the max response is 5.26% (inactive). Turning to `CC1(C)Cc2c(sc(NC(=O)C(=O)NCC3CCCO3)c2C(=O)O)CO1` (centres undefined), the max response was 0.548% (inactive). The same measure for `O=C(OCc1nc2ccccc2[nH]1)C1CCCCC1`: 16.3% (active); for `Cc1ccc2nc(COc3ccc(N(C)S(=O)(=O)c4ccccc4)cc3)cc(=O)n2c1`: -1.15% (inactive). Turning to `CCCCC(c1nnnn1CS(=O)(=O)c1ccc(C)cc1)N1CCC(C(N)=O)CC1` (centres undefined), the max response is -6.32% (inactive). As to `O=C(NCc1ccco1)c1cccn2c(=O)c3c4c(sc3nc12)CCCC4`, the max response was 13.5% (inactive). The result for `CC(C)C(C)NC(=O)COc1ncnc2ccccc12` (centres undefined) reads -3.43% (inactive); that for `Cc1ccc(CN2C(=O)N/C(=C/c3cc(C)n(-c4ccccn4)c3C)C2=O)cc1`, 33.6% (active); that for `O=C(c1c(Cl)cccc1Cl)N1CCN(c2cccc3[nH]ccc23)CC1`, -4.42% (inactive).

Take `COc1ccc2oc(=O)cc(-c3cc4ccccc4o3)c2c1`: the max response is 4.74% (inactive). On to `c1ccc2sc(N3CCNCC3)nc2c1`, for which the max response is 11.7% (inactive). On to `O=C(c1cc2ccccc2o1)N1CCN(Cc2ccccc2)CC1`, for which the max response is 20.5% (active). The same measure for `CC(Sc1nnc(CNC(=O)c2ccccc2F)n1C)C(=O)Nc1nccs1` (centres undefined): -1.64% (inactive); for `COc1ccccc1OCCn1c(SCC(N)=O)nc2ccccc21`: -1.3% (inactive). Regarding `CCc1ccccc1NC(=O)NCCN1CCCCC1`, the max response was -2.65% (inactive). The result for `CCOc1cc(/C=N/O)ccc1OCc1ccccc1F` reads 30.7% (active). Regarding `Cc1nc(N=C(N)N)nc2c(C)cccc12`, the max response was 3.71% (inactive).

Take `Cn1c(=O)c2c(ncn2CC(COCc2ccccc2Cl)OCc2ccccc2Cl)n(C)c1=O` (centres undefined): the max response is -1.13% (inactive). `Cn1c(C(=O)OC(C(=O)NC2CCCCC2)c2ccccn2)cc2sccc21` (centres undefined): the max response was -2.24% (inactive).

These data come from PubChem BioAssay AID2314 (National Center for Advancing Translational Sciences (NCATS), 2010).
